PINK1 modulator = modulators of PINK1 expression; AID 624263; actives 0.2% (n = 410,000); Potency, µM (top dose mostly 76.6 µM), inactives show top-dose activation (PINK1 increase), actives largely listed as activators; PINK1 immunofluorescence, high-content cytometry, 24 h; active = well fitted activation curve with a large enough effect; inconclusive = small, poorly fitted or top-dose-only effect; cell line not stated here; also: % of control where 0% means no effect; nearly all actives have a fitted effect of over 65% in size
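Compound titrations (5 concentrations, 24 h) on a stable cell line; DMSO and CCCP controls. Endpoint: fixed-cell PINK1 immunofluorescence with mitochondrial, cell and nuclear markers, scanned by microplate cytometer.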
VP16 counter = counter-screen for ROR gamma inhibitors: Gal4-VP16 reporter; Drosophila S2 Gal4-VP16 UAS-luciferase, luminescence, 20 h; Potency, µM (doses to about 53.6 µM), inactives show at the highest dose activity, negative = inhibition, actives largely listed as inhibitors; actives 3.5% (n = 310,000); AID 2546;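 also: Gal4-VP16 expression switched on by copper sulfate through the metallothionein promoter; % is scaled to controls: 0 for no effect and ±100 for the full control effect; nearly all actives have a fitted effect of over 50% in size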
ClpP mod = qHTS Assay for Activators of ClpP. ATP-dependent Clp protease proteolytic subunit (Bacillus subtilis (strain 168)), P80244. AID 651965, 2013. Potency, µM (series often up to 57.5 µM), for the others: at the top dose activity change, negative = active. actives 1.9% (n = 340,000). purified B. subtilis ClpP, FRET peptide cleavage, 20 min; active = well fitted falling curve with a large enough effect; inconclusive = small, poorly fitted or top-dose-only effect; inactive = no such curve, though single readings can be large or run the other way; also: the source files actives as falling curves though it sought activators and does not explain the sign; nearly all actives have a fitted effect of over 65% in size
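Buffer: 100 mM Tris/HCl pH8, 100 mM KCl, 0.05% low protease BSA, 2.5% glycerol, 0.01% Tween-20. ClpP 10 microg/mL final; 20 min RT; delta FRET normalized to ADEP and DMSO controls.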
Sfp inh = blocks B. subtilis Sfp PPTase activity. Q9F4F7. Biochemical Sfp PPTase activity, qHTS. Potency, µM, for the others: largest response in the series, negative = inhibition, most hits filed as inhibitors. actives 3.5% (n = 310,000). AID 1490;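 also: the enzyme is Sfp with the accession as filed and its product quenches rhodamine fluorescence; 0% = enzyme reaction without inhibitor and -100% = no enzyme wells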
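With Hepes-Na pH 7.6 buffer containing 10 mM MgCl2, Sfp (15 nM) modified BHQ-2-YbbR (12.5 uM) using rhodamine-CoA (5 uM). Two reads 30 minutes apart at 525/598 nm yielded each well's rate.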
RORgamma inh = inhibitors of mouse ROR gamma transcriptional activity. Drosophila S2 Gal4-RORgamma UAS-luciferase reporter, 20 h. Potency, µM (titrated, usually from 53.6 µM), inactives show top-dose activity change, negative = inhibition, most hits filed as inhibitors. actives 5.4% (n = 310,000); also: % is scaled to controls: 0 for no effect and ±100 for the full control effect; nearly all actives have a fitted effect of over 60% in size
Target sequence (P51450 whole entry, looked up, the tested form may be a part): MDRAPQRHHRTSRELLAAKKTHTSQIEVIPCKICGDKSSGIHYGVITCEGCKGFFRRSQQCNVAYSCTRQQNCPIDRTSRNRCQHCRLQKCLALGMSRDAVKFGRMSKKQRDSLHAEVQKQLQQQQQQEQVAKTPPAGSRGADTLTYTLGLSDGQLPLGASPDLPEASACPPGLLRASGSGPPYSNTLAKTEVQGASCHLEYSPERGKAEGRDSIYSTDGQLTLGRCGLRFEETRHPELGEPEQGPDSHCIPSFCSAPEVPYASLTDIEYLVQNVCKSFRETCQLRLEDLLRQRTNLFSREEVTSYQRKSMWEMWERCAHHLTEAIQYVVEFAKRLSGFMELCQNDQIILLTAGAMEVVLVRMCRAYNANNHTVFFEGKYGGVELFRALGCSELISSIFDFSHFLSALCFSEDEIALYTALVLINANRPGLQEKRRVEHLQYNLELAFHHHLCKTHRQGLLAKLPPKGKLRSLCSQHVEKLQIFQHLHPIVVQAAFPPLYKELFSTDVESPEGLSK
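Compounds are pin-transferred onto Drosophila Schneider cells expressing a copper-inducible Gal4–ROR gamma transactivation domain fusion. After 1 hr, copper sulfate is added to 700 uM final; luciferase is read 20 hr later.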
Epigenetic derep = regulators of epigenetic silencing causing reporter derepression in mouse cells. murine LDR cells, GFP reporter derepression, 30 h. Potency, µM (doses to about 53.9 µM), inactives show at the top dose GFP activation, actives largely listed as activators. actives 0.2% (n = 280,000). AID 1865; also: % of control where 0% means no effect; nearly all actives have a fitted effect of over 60% in size
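Murine LDR cells carrying a silenced, genomically integrated CMV-driven GFP reporter were exposed to compound for 30 hours at 37 C. After PBS washes, GFP-positive cells (20–120 um objects) were counted by laser-scanning microplate cytometry.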
Numbers without * were called inactive; u = inconclusive; x = no result given; [ ] = dose if it differs, or a comment. An excerpt weighted towards active compounds, which were near 8.1% of everything screened. Unless noted, calls follow the shape of the dose curve; as a rule, active = well fitted curve in the direction sought with a large enough effect; inconclusive = small, poorly fitted or top-dose-only effect, or another doubt; inactive = no such curve, though single readings can be large; an effect the other way counts as inactive or inconclusive. Potency is read from the fitted curve at half-maximal effect.

SMILES	PINK1 modulator	VP16 counter	ClpP mod	Sfp inh	RORgamma inh	Epigenetic derep
O=C(NC(=S)Nc1ccccc1N1CCOCC1)c1sc2ccccc2c1Cl	-0.3%	1.6%	0.9%	-15.0%	u	0.0%
Cc1ccc(Cl)cc1Nc1nn2c(=O)c3ccc(C(=O)NC(C)c4ccccc4)cc3nc2s1 (centres undefined)	2.0%	x	u	x	x	2.4%
COc1cc(C(=S)N2CCOCC2)ccc1OC(=O)/C=C/c1ccco1	1.6%	17.8µM*	-4.6%	56.2µM*	u	-3.4%
NNC(=O)c1sc2nc(N3CCOCC3)c3c(c2c1N)CCCC3	2.2%	11.7%	3.6%	7.9%	-16.3%	1.1%
CNC(=O)c1[nH]cnc1C(=O)Nc1ccc(Cl)cc1	1.1%	7.08µM*	4.9%	5.2%	3.98µM*	0.5%
CC(C)C(=O)NC(=S)NCC(=O)c1ccccc1	3.1%	u	-2.3%	3.5%	11.2µM*	-3.3%
O=C1c2ccccc2NC(c2ccc(OCc3ccccc3)c(OCc3ccccc3)c2)N1Cc1ccco1 (centres undefined)	1.8%	x	4.3%	x	x	x
O=C(/C=C/c1ccccc1)c1cc(Br)ccc(=O)c1O	0.5%	u	2.4%	15.8µM*	u	u
CCCOc1ccc(Br)cc1CSC(=N)N	-2.3%	12.6µM*	-0.6%	-2.0%	u	0.0%
COc1cccc(C(=O)N2CCN(CCc3ccncc3)CC2)c1	-0.6%	x	-0.5%	x	x	-4.4%
C(=N\C(/N=C/c1ccco1)c1ccco1)/c1ccco1	-0.4%	17.4%	15.8µM*	u	8.3%	0.2%
O=C1NCCN1CCNc1nc(NCC2CC2)nc2cc(-c3ccccc3)sc12	-0.5%	x	u	x	x	x
O=C(O)c1ccccc1NS(=O)(=O)c1cccc(C(F)(F)F)c1	4.3%[38.3 µM]	-1.0%	-5.0%	6.5%	8.0%	-0.8%
CC1=C(C(=O)Nc2ccc(F)cc2F)C2(CCCCCC2)OC1=O	2.7%	x	-1.0%	x	x	-2.8%
CC(Oc1ccc(Br)cc1)C(=O)Nc1nc(-c2ccccn2)cs1 (centres undefined)	10.9%	3.16µM*	-0.4%	39.8µM*	2.51µM*	x
Cc1ccc(-n2c(C)cc(/C=N/NC(=O)c3ccc(CN4CCOCC4)cc3)c2C)cc1	8.4%[38.3 µM]	u	-3.9%	-16.5%	7.94µM*	0.2%
Cc1ccc(-c2csc(NC(=O)CSc3nc4ccccc4c(=O)n3CCCN(C)C)n2)cc1	-2.3%	u	x	56.2µM*	u	-1.8%
CCC(C)NC(=O)C1CCCN(C(=O)Nc2ccc(F)cc2)C1 (centres undefined)	5.5%[38.3 µM]	1.4%	-0.1%	19.1%	3.3%	0.8%
Cc1ccccc1-c1n[nH]c(=S)n1Cc1ccccc1	1.3%	-2.7%	x	-2.1%	2.0%	-4.0%
CCCCOc1ccc(CNC(=O)c2cccc(NC(=O)N3CCSc4ncccc43)c2)cc1	-1.8%	x	-27.8%	x	x	-0.8%
COc1ccc(S(=O)(=O)NCC(c2ccco2)N2CCOCC2)cc1C (centres undefined)	-1.3%	x	-1.1%	x	x	-2.1%
COc1ccc(NC(=O)C(NC(=O)Cc2cccs2)c2ccc(OC)cc2)cc1 (centres undefined)	1.0%	x	0.9%	x	x	4.0%
CCc1ccc(OCC2c3cc(OC)c(OC)cc3CCN2C(=S)NC)cc1 (centres undefined)	6.5%	5.8%	x	17.4%	11.2µM*	-4.2%
CCOC(=O)NC1(C(F)(F)F)NC(=O)N(c2ccc(C)c(C)c2)C1=O (centres undefined)	0.9%	x	-2.4%	x	x	0.0%
COc1ccc2nc(Nc3nc(CSc4nc5ccccc5[nH]4)cc(=O)[nH]3)nc(C)c2c1	u	5.01µM*	-3.3%	21.7%	5.62µM*	u
Cc1cc(/C=C2\C=Cc3ccccc32)cc(C)c1[N+](=O)[O-]	0.3%	x	-2.0%	x	x	x
c1ccc(C2C3=C(Nc4ncnn42)c2ccccc2CCC3)cc1 (centres undefined)	-4.8%[38.3 µM]	u	-8.8%	-9.6%	10µM*	0.7%
CCOc1ccccc1NC(=O)C(=O)/C=C(\O)c1cc(OC)ccc1OC	4.1%	u	0.0%	-14.3%	u	2.0%

Source: PubChem BioAssay (National Center for Advancing Translational Sciences (NCATS))
